Experimental data taken from publication PMC5700166.
Numbering of substitutions follows the chain as printed.

Key:
Assay in all cases: protein-binding microarray (PBM); PBM: ~300 nM protein, 6 mM HEPES pH 7.8, 80 mM KCl, 0.5 mM EDTA, 0.5 mM EGTA, 6% glycerol, 35 ng/ul poly-dIdC, 1% milk, 1 h, room temperature; Ap Aiptasia and Nv Nematostella (sea anemones) / Co Capsaspora / Aq Amphimedon (sponge) / Dm Drosophila / Hu human; RHD is the Rel homology domain; high values mean tight binding
Details in all cases: dsDNA, one strand shown
[1] = biological target: T1, GST-Nv-NF-kB (Ser allele) (Nematostella vectensis, UniProt A7UNT2 2-411)
T1 sequence: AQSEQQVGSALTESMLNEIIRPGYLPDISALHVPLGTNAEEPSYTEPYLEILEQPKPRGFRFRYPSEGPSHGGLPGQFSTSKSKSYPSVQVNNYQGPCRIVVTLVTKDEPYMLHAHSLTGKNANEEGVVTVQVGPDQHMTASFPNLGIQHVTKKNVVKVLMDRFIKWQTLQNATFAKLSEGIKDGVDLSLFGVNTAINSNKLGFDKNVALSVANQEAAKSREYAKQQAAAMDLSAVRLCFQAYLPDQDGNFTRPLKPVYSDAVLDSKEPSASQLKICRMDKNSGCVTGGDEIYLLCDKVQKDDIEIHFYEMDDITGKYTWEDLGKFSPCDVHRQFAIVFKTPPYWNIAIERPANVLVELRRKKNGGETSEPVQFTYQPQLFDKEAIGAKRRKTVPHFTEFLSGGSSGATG

GST-Dm-Relish = biological target: T2, GST-Dm-Relish (Drosophila melanogaster, UniProt Q94527 99-473)
T2 sequence: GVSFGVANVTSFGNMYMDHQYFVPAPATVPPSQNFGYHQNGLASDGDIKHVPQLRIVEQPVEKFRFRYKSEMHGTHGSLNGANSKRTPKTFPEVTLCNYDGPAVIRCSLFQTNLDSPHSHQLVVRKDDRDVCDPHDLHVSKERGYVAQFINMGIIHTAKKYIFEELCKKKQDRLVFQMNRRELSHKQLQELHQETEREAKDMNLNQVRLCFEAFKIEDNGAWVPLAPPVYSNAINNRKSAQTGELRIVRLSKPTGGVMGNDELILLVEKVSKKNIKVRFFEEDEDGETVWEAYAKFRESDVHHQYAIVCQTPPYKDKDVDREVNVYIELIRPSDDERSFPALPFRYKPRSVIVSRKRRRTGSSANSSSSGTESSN

GST-Aq-NF-kB = biological target: T3, GST-Aq-NF-kB (Amphimedon queenslandica, UniProt A9Y5G7 2-389)
T3 sequence: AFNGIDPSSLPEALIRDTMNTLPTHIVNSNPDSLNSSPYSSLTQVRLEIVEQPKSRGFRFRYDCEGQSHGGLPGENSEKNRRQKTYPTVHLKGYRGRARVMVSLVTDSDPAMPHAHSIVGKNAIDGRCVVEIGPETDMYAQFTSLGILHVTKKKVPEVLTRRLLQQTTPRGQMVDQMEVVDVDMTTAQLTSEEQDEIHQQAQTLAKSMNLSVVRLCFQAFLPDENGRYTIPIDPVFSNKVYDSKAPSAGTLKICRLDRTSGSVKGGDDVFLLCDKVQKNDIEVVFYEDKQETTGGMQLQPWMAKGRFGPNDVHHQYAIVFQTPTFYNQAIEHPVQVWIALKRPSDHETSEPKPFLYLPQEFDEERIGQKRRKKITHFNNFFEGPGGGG

GST-Hu-p50 = GST-Hu-p50 (Homo sapiens, UniProt P19838 7-356)
Chain of GST-Hu-p50 (P19838 7-356): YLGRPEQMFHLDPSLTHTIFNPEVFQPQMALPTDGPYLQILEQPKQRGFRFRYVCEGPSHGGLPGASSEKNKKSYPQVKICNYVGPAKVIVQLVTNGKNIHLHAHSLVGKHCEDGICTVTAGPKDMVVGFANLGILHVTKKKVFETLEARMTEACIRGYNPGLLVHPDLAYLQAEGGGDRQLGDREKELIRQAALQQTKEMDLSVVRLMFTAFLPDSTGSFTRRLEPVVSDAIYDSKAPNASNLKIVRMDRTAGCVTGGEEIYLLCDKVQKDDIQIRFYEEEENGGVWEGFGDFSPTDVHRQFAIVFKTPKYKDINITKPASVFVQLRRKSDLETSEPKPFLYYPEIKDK

[2] = biological target: T4, GST-Nv-NF-kB (Cys allele) (Nematostella vectensis, UniProt E5G601 2-411)
T4 sequence: T1 sequence with R21Q, S66C, N207S, Q215E, A217V, K225E, E268A, E399D

GST-Ap-NF-kB RHD = biological target: T5, GST-Ap-NF-kB RHD (Exaiptasia pallida (Aiptasia), UniProt A0A913YAJ5 2-422)
T5 sequence: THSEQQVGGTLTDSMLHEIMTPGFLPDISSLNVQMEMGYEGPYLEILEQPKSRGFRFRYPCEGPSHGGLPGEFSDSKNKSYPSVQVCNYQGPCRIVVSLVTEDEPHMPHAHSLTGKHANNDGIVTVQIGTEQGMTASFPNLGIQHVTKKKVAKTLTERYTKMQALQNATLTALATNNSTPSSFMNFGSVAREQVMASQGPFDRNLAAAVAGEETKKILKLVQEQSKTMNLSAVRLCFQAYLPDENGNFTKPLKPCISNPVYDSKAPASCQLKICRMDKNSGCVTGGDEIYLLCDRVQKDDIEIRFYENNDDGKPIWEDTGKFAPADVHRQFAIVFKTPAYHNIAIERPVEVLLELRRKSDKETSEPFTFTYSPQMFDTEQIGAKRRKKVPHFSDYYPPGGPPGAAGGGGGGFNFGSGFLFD

GST-Co-NF-kB = biological target: T6, GST-Co-NF-kB (Capsaspora owczarzaki, UniProt F1ARL5 200-546)
T6 sequence: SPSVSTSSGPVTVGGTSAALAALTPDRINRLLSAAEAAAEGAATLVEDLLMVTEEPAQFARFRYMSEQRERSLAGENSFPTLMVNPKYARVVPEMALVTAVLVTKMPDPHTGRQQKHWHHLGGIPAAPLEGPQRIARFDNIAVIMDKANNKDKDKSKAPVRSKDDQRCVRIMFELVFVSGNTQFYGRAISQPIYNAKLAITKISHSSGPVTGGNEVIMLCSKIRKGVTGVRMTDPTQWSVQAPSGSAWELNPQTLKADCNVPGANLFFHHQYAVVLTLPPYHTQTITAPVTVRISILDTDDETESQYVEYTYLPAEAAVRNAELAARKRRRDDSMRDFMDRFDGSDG

| Sequence | binding signal [1] [z-score] | binding signal (GST-Dm-Relish) [z-score] | binding signal (GST-Aq-NF-kB) [z-score] | binding signal (GST-Hu-p50) [z-score] | binding signal [2] [z-score] | binding signal (GST-Ap-NF-kB RHD) [z-score] | binding signal (GST-Co-NF-kB) [z-score] |
| --- | --- | --- | --- | --- | --- | --- | --- |
| CCGATTAACATCAAAATTTCCGGTGATGTTAATCGGGTCTTGATTCGCTTGACGCTGCTG | 1.02 | 1.67 | 3.05 | 2.46 | – | – | – |
| CCGATTAACATCAAAAATTACCATGATGTTAATCGGGTCTTGATTCGCTTGACGCTGCTG | 3.14 | 3.14 | 1.73 | 2.52 | 1.73 | – | – |
| CCGATTAACATCACCACCACCCCTGATGTTAATCGGGTCTTGATTCGCTTGACGCTGCTG | – | 1.39 | 1.75 | 2.36 | – | 1.55 | 2.34 |
| CCGATTAACATCAAAATTTGCCCTGATGTTAATCGGGTCTTGATTCGCTTGACGCTGCTG | 1.28 | – | 1.61 | 1.54 | – | – | 1.18 |
| CCGATTAACATCACCAAAATTCCTGATGTTAATCGGGTCTTGATTCGCTTGACGCTGCTG | 1.17 | 1.01 | 1.17 | 1.51 | – | – | – |
| CCGATTAACATCATTCCCGGAAATGATGTTAATCGGGTCTTGATTCGCTTGACGCTGCTG | 2.61 | 1.05 | 2.67 | 1.79 | 3.35 | – | 2.37 |
| CCGATTAACATCACTTCGGGAAATGATGTTAATCGGGTCTTGATTCGCTTGACGCTGCTG | 1.97 | – | 2.16 | 1.48 | 2.8 | – | 2.89 |
| CCGATTAACATCAATTCCCAAAATGATGTTAATCGGGTCTTGATTCGCTTGACGCTGCTG | 2.29 | 1.29 | 1.31 | 1.25 | 2.17 | – | 1.45 |
| CCGATTAACATCAAGGTTTTTCCTGATGTTAATCGGGTCTTGATTCGCTTGACGCTGCTG | 1.62 | 3.17 | 2.97 | 1.61 | – | – | – |
| CCGATTAACATCAAGAATTTTCCTGATGTTAATCGGGTCTTGATTCGCTTGACGCTGCTG | 1.03 | – | 1.12 | 1.25 | – | – | – |
| CCGATTAACATCATTCCGGGAAATGATGTTAATCGGGTCTTGATTCGCTTGACGCTGCTG | 3.44 | – | 1.95 | 1.99 | 2.87 | – | 2.74 |
| CCGATTAACATCAGGTGATCACCTGATGTTAATCGGGTCTTGATTCGCTTGACGCTGCTG | 2.18 | 2.86 | 1.32 | 1.9 | – | – | – |
| CCGATTAACATCAGGAAATAACCTGATGTTAATCGGGTCTTGATTCGCTTGACGCTGCTG | 3.75 | 3.31 | 4.91 | 5.04 | 3.04 | – | – |
| CCGATTAACATCAGACCCCCCCCTGATGTTAATCGGGTCTTGATTCGCTTGACGCTGCTG | – | 4.7 | 4.8 | 4.03 | – | 5.15 | 4.59 |
| CCGATTAACATCAAAAAAGTCCGTGATGTTAATCGGGTCTTGATTCGCTTGACGCTGCTG | – | 4.7 | 3.69 | 1.4 | 1.12 | – | – |
| CCGATTAACATCAAGGGCTTTCCTGATGTTAATCGGGTCTTGATTCGCTTGACGCTGCTG | – | 2.98 | 3.6 | 1.47 | – | 1.28 | – |
| CCGATTAACATCAAATTTCCGGGTGATGTTAATCGGGTCTTGATTCGCTTGACGCTGCTG | 1.31 | – | 1.44 | 1.02 | – | – | 1.32 |
